Results on eight molecules are retold here after PubChem BioAssay (NCATS).

Values without a mark were called inactive. Inconclusive results are not listed. Calls of active or inactive are those of the source. Unless noted, calls come from the whole dose curve; as a rule, active = well fitted curve in either direction with a large enough effect (not every such curve was filed as active); inconclusive = small, poorly fitted or top-dose-only effect, or another doubt; inactive = flat fitted curve, though single readings scatter.

Assay [1] can be described thus: AP1 Signaling Pathway (AID 357).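 Note: ME-180 reporter cells stimulated with EGF at its EC50 level; % is set by controls: 0 for no effect and ±100 for the full control effect.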 The note with it: ME-180 AP-1-bla reporter, EGF-induced, beta-lactamase ratio, 5 h; at 7.69 µM (top of the series) unless noted. The gist of the method:
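Beta-lactamase reporter under AP-1 response element, ME-180 background. Stimulus: EC50 EGF. Compound exposure 5 h, 37 °C. Detection: CCF4, 2.5 h RT, 460/530 nm. Values: AC50 from titration.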

Assay [2] deals with Cytochrome P450 1A2 (Homo sapiens) (UniProt P05177). Nature of the assay: p450-cyp1a2 (AID 410; calls by dose curve; note: potency is the fitted concentration of half-maximal effect). Summed up: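 20nM CYP1A2, 100uM Luciferin-ME (=Km), 100mM KPO4; cpd 10 min RT; +NADPH regen, 60 min RT; stop/detect 20 min; luminescence. Normalized to furafylline 57 uM = full inhibition.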
A short description of assay [3]: NFAT Signaling Pathway (AID 444).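 Note: carbachol stimulus at about its EC50 of 1 µM final; % is set by controls: 0 for no effect and ±100 for the full control effect.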 The conditions noted are these: Jurkat NFAT-bla M1, carbachol, beta-lactamase ratio, 5 h; at 7.69 µM (top of the series) unless noted. Summed up:
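Jurkat cells with NFAT-driven β-lactamase reporter and co-expressed M1 receptor, stimulated with carbachol (final 1 uM, ~EC50), compound titration, 5 h at 37 °C. CCF4 loaded 1 h at RT; 460/530 nm ratio gave %activity and AC50.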

A short description of assay [4]: Stat Signaling Pathway (AID 446).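 Note: ME-180 cervical cancer cells given 40 pM IL-6 alongside compound; SIE-controlled beta-lactamase reporter measured as 460/530 nm FRET emission ratio; % is set by controls: 0 for no effect and ±100 for the full control effect.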 The conditions noted are these: ME-180 (cervical carcinoma) SIE beta-lactamase reporter, IL-6 stimulated, 5 h; at 7.69 µM (top of the series) unless noted. Summed up:
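FRET read-out (405 nm excitation, 460/530 nm emission) of a beta-lactamase reporter under a STAT-inducible element in ME-180 cervical carcinoma cells. Cells with compound receive 40 pM IL-6 for 5 h. Values are normalised to AC90 stimulation and AC90 JAK-inhibitor controls.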

Assay [5] concerns the target Mitogen-activated protein kinase 10 (Mus musculus) (UniProt Q61831). Nature of the assay: JNK3 AlphaScreen Assay (AID 530).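 Note: kinase came from lysate of stimulated human HepG2 cells; signal reports phosphorylation of biotinylated GST-cJun 1-79 at Ser73 with 10 µM ATP; % is set by controls: 0 for no effect and ±100 for the full control effect.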 Summed up: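 HepG2 lysate (IL-1b/TNFa pre-activated) + biotin-GST-cJun 1-79 + anti-pSer73 cJun; cpd titration, 15 min RT; ATP 10 uM start; Tris pH 7.6, MgCl2, DTT, vanadate; beads in EDTA buffer; AlphaScreen.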
The target in assay [6] is 3',5'-cyclic-AMP phosphodiesterase 4B (Homo sapiens) (UniProt Q07343). Nature of the assay: qHTS Assay for Inhibitors of PDE-IV (AID 607; active = well fitted activation curve with a large enough effect in the main read-out, with a control signal flat, not every such curve was filed as active; note: % of control where 0% means no effect). The gist of the method: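 Cell-based read-out of cAMP via a modified cyclic nucleotide-gated channel and membrane potential dye (535/590 nm) in HEK293 cells expressing PDE4 endogenously. Compounds tested up to 22.9 uM final; 100 uM RO 20-1724 reference.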

Assay [7] concerns the target Glucocorticoid receptor (Homo sapiens) (UniProt P04150). As to the kind of experiment: GR-GFP Redistribution (AID 450;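 active = compounds whose dose series gives a full or clear partial fitted curve of increased nuclear translocation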; note: potency is the fitted concentration of half-maximal effect). The conditions noted are these: U2OS GR-GFP nuclear translocation, laser cytometry, 2 h.
Assay [8] has the same target. Nature of the assay: GR-EFC Redistribution (AID 451; calls by dose curve; note: potency is the fitted concentration of half-maximal effect). The note with it: CHO-K1 GR-EFC translocation, beta-gal luminescence, 2 h. The gist of the method: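 CHO-K1 cells expressing nuclear EA and GR-ED fragments of b-gal; compounds titrated up to 46 uM final, 2 h at 37 C. GR nuclear translocation read as complemented b-gal luminescence after 1 h RT detection.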
Assay [9] in a line: Cellular Toxicity (caspase-3) HepG2 (AID 654; active = well fitted curve in the direction sought with a large enough effect; an effect the other way counts as inactive or inconclusive;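 note: cells exposed to compound for 16 hours before reading; 0% = DMSO alone and 100% = caspase signal from 100 µM tamoxifen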). Summed up: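 Luminescent Caspase-Glo 3/7 readout after 16 hr compound exposure of human hepatocellular carcinoma HepG2 cells at 37 °C; qHTS concentration-response, normalized DMSO = 0%, 100 uM tamoxifen = 100%; AC50 by standard Hill equation.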
Assay [10] is described as follows: Cellular Toxicity (caspase-3) HUV-EC-C (AID 656; active = well fitted curve in the direction sought with a large enough effect; an effect the other way counts as inactive or inconclusive). Summed up:
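Luminescent caspase-3/7 activation (aminoluciferin substrate cleavage) in HUV-EC-C cells after 16 hr compound exposure, 37°C. Signal normalized to DMSO basal and 100 uM tamoxifen as 100%; AC50 from concentration-response fitted with the Hill equation.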

Assay [11] can be described thus: Cellular Toxicity (caspase-3) SHSY5Y (AID 657; active = well fitted curve in the direction sought with a large enough effect; an effect the other way counts as inactive or inconclusive;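 note: cells exposed to compound for 16 hours at 37 °C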). The gist of the method: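 Luminescent caspase-3/7 readout (aminoluciferin release) in SH-SY5Y cells after 16 h compound exposure in complete medium. Activity scaled between DMSO basal and 10 uM staurosporine as 100%; concentration-response fitted to Hill equation for AC50.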
The nature of assay [12]: Cellular Toxicity (caspase-3) BJ (AID 658; active = well fitted curve in the direction sought with a large enough effect; an effect the other way counts as inactive or inconclusive;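 note: cells exposed to compound for 16 hours; 0% = DMSO basal and 100% = 10 µM staurosporine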). The note with it: Potency: caspase-3 activation. The gist of the method: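 qHTS, BJ fibroblasts, 1000 cells/well; 5 hr preincubation, 16 hr compound, 37 °C; Caspase-Glo 3/7 reagent, 1 hr RT; luminescence. DMSO = 0%, 10 uM staurosporine = 100%. Hill-equation AC50.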
Assay [13] is described as follows: Cellular Toxicity (caspase-3) MRC-5 (AID 659; active = well fitted curve in the direction sought with a large enough effect; an effect the other way counts as inactive or inconclusive;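 note: 0% = DMSO basal and 100% = 10 µM staurosporine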). Summed up: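 MRC-5 fibroblasts, 1500/well; 16 h cpd, 37 °C; Caspase-Glo 3/7, 1 h RT; lumi read. Norm: DMSO = 0%, 10 uM staurosporine = 100%. Hill-fit AC50 from qHTS conc-response.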
A short description of assay [14]: Cellular Toxicity (caspase-3) Mesangial (AID 660; active = well fitted curve in the direction sought with a large enough effect; an effect the other way counts as inactive or inconclusive;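 note: combined caspase 3 and 7 activity read by Caspase-Glo luminescence; cells exposed to compound for 16 h before the caspase read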). Summed up:
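Luminescent Caspase-Glo 3/7 readout (aminoluciferin substrate cleavage, 20 min RT) after 16 h compound exposure at 37 °C of normal human mesangial cells. Signal increase normalized between DMSO basal and 100 uM tamoxifen; Hill-equation AC50.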

The nature of assay [15]: Cellular Toxicity (caspase-3) Hek293 (AID 664; active = well fitted curve in the direction sought with a large enough effect; an effect the other way counts as inactive or inconclusive;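 note: cells exposed to compound for 16 h at 37 °C before readout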). The conditions noted are these: HEK293 caspase-3 activation, DMSO = 0%, 100 µM tamoxifen = 100%; at 92.2 µM (top of the series). The gist of the method: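 Luminescent Caspase-Glo 3/7 readout (aminoluciferin release) in HEK293 cells after 16 h compound treatment, 37 °C. Normalization: DMSO = basal, 100 uM tamoxifen = 100% stimulation. Concentration-response fitted with standard Hill equation for AC50.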

Assay [16] can be described thus: Cellular Toxicity (caspase-3) N2a (AID 665; active = well fitted curve in the direction sought with a large enough effect; an effect the other way counts as inactive or inconclusive;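 note: compound exposure lasted 16 h at 37 °C before readout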). Summed up:
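Luminescent Caspase-Glo 3/7 readout in N2a mouse neuroblastoma cells after 16 h compound exposure at 37 °C. Signal scaled to DMSO (basal) and 10 uM staurosporine (100%). Concentration-response fitted with Hill equation for AC50.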

The nature of assay [17]: Cellular Toxicity (caspase-3) Renal Proximal Tubule (AID 667; active = well fitted curve in the direction sought with a large enough effect; an effect the other way counts as inactive or inconclusive;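 note: cells exposed to compound for 16 hours at 37 °C before detection; 0% = DMSO basal and 100% = 10 µM staurosporine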). The conditions noted are these: Potency: caspase-3 activation. Summed up: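 Luminescent caspase 3/7 signal from peptide-aminoluciferin cleavage measures apoptosis in freshly isolated rat kidney proximal tubule cells after 16 h compound exposure. Concentration-response data are normalized to DMSO and 10 uM staurosporine, and AC50 values come from Hill equation fits.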

Assay [18] addresses Peroxisome proliferator-activated receptor alpha (Homo sapiens) (UniProt Q07869). Nature of the assay: qHTS assay for small molecule agonists of the peroxisome proliferator-activated receptor alpha (PPARalpha) signaling pathway (AID 651778; active = well fitted curve in the direction sought with a large enough effect; an effect the other way counts as inactive or inconclusive; note: % of control where 0% means no effect). The note with it: PathHunter PPARalpha complementation, chemiluminescence, 6 h; max response: active compounds read high. The gist of the method: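 Enzyme-fragment complementation assay in which ligand-bound PPARalpha translocates and forms an active enzyme that generates chemiluminescence. Cells were plated overnight, exposed to compound for 6 hr at 37 C, and then given detection reagent for 60 min at room temperature.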

Assay [19] can be described thus: qHTS assay for small molecule agonists of the antioxidant response element (ARE) signaling pathway measured by Nrf2-dependant transcriptional activity - cell viability counter screen (AID 720653; active = well fitted curve in the direction sought with a large enough effect in the repeat runs; an effect the other way counts as inactive or inconclusive; note: % is set by controls: 0 for no effect and ±100 for the full control effect). The conditions noted are these: ARE-bla HepG2 viability, CellTiter-Glo ATP luminescence, 16 h; max response: active compounds read low. The gist of the method:
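ARE-bla HepG2 cells treated with compounds for 16 h at 37C; this counter screen measures viability as intracellular ATP by CellTiter-Glo luminescence after 30 min at room temperature.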

Assay [20] is described as follows: qHTS assay for cell viability of the p53RE-bla HCT-116 cell line (AID 743292; active = well fitted curve in the direction sought with a large enough effect; an effect the other way counts as inactive or inconclusive; note: % is set by controls: 0 for no effect and ±100 for the full control effect; nearly all actives have a fitted effect of over 55% in size). Summed up: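 Readout: CellTiter-Glo luminescence after 30 min RT. Treatment: compounds in DMSO, 16 h, 37 C. Cells: CellSensor p53RE-bla HCT-116, 4,000/well, preincubated 5 h.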

Chain of Glucocorticoid receptor (Homo sapiens) (P04150 whole entry, looked up, the tested form may be a part): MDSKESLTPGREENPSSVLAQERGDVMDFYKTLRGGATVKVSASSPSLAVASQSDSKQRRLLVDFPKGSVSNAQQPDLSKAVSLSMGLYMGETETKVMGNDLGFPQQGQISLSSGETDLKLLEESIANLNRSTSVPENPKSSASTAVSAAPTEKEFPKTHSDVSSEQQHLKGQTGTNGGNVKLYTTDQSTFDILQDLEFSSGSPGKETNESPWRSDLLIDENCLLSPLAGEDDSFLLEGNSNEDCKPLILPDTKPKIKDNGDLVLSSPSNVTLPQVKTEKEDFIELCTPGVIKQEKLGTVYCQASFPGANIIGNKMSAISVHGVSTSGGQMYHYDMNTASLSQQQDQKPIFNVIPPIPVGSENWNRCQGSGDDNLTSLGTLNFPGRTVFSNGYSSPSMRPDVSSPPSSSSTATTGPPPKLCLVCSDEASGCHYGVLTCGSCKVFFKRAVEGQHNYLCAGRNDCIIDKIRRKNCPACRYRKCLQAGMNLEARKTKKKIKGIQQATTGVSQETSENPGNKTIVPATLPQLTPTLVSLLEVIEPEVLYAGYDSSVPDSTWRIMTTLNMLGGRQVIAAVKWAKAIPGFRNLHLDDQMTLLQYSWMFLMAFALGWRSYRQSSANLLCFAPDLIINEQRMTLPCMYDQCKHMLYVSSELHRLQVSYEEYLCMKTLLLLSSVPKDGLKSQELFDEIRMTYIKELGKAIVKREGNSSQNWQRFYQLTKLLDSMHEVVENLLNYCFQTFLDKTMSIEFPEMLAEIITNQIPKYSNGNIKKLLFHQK
Chain of 3',5'-cyclic-AMP phosphodiesterase 4B (Homo sapiens) (Q07343 whole entry, looked up): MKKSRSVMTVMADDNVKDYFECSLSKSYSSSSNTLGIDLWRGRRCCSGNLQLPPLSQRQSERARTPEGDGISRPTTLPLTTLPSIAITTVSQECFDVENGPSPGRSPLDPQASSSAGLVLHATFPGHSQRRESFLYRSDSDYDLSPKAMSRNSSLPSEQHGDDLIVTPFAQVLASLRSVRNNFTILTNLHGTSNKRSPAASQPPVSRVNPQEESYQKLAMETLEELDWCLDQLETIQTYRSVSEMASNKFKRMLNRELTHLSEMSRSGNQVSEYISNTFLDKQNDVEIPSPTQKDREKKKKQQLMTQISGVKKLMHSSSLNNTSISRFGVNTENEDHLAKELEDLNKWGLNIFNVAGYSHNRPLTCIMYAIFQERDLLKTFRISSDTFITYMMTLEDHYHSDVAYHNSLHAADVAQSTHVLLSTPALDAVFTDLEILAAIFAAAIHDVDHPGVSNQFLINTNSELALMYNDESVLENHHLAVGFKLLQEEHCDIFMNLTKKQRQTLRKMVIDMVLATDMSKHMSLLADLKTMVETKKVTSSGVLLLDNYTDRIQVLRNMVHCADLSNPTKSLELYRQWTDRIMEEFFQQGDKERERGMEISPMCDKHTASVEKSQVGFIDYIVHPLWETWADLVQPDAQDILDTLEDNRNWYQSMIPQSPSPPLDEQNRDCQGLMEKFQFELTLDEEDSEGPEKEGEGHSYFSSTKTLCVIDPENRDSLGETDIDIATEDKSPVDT
Chain of Cytochrome P450 1A2 (Homo sapiens) (P05177 whole entry, looked up): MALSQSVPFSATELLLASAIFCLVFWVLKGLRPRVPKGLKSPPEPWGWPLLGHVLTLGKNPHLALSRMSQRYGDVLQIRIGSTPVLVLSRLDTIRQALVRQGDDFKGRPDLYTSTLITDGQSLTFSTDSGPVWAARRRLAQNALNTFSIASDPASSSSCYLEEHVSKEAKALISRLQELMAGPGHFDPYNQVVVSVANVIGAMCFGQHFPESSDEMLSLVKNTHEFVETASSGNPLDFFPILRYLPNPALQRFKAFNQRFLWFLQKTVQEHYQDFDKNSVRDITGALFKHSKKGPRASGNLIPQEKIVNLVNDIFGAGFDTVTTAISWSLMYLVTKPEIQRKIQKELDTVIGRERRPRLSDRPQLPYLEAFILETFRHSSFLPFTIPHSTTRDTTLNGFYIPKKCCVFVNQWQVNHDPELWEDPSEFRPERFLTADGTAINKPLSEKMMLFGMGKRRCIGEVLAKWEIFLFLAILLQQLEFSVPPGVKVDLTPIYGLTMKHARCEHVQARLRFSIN
Chain of Peroxisome proliferator-activated receptor alpha (Homo sapiens) (Q07869 whole entry, looked up, the tested form may be a part): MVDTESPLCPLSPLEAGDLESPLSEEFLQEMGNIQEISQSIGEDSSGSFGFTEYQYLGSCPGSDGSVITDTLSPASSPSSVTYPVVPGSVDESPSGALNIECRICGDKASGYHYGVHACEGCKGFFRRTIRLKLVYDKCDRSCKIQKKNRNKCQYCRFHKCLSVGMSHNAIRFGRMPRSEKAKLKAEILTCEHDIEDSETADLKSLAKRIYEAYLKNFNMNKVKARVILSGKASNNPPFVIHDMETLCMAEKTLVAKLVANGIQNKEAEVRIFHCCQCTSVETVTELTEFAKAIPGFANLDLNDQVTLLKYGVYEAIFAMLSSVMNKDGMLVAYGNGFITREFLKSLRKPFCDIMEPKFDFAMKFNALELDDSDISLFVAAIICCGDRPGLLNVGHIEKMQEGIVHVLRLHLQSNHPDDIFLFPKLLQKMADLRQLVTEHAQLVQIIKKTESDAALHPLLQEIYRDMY

As to `COc1cc2c3cc1Oc1cc(ccc1O)C[C@@H]1c4c(cc(OC)c(O)c4Oc4ccc(cc4)C[C@H]3[N+](C)(C)CC2)CC[N+]1(C)C`, the activity change, negative = inhibition in [1] is 5.87%; in [3] it was 0.638%. Further, the Potency entry in [2], in assay [5] and in assay [6] was “inactive” in each case. Besides, the activity, negative = inhibition in assay [4] is 21.4%.

`C=C[C@H]1CN2CC[C@@H]1C[C@H]2[C@@H](O)c1ccnc2ccc(OC)cc12`: the activity change, negative = inhibition in assay [1] is -5.24% [at 17.2 µM]; in assay [3], -13% [at 17.2 µM]. The Potency entry in assay [2] and in [5] was “inactive” in each case. Also, in assay [4], the activity, negative = inhibition was -9.97% [at 17.2 µM].

As to `CCCC(c1cc(C(C)(C)C)c(O)cc1C)c1cc(C(C)(C)C)c(O)cc1C`, the activity change, negative = inhibition in [1] is 28.1%; in [2], -12.3% [at 2.29 µM]. Also, the activity, negative = inhibition in assay [4] was 4.1%. Also, the Potency was more than 46 µM in assay [7] and more than 9.22 µM in assay [8]. Also, the Potency result in assay [5] and in assay [6] was “inactive” throughout.

With `Nc1ccn([C@H]2CC[C@H](CO)O2)c(=O)n1`, the activity change, negative = inhibition in assay [1] is 15.8% [at 38 µM]; in assay [3], 5.71% [at 38 µM]. Besides, the Potency entry in assay [2], in [5] and in assay [6] was “inactive” throughout. The activity, negative = inhibition in assay [4] was -0.228% [at 38 µM].

`Cc1ccc(C(=O)O[C@@H](C(=O)O)[C@@H](OC(=O)c2ccc(C)cc2)C(=O)O)cc1` (tested in a mixture with another compound): the activity change, negative = inhibition is -1.5% [at 38 µM] in assay [1] and 0.143% [at 38 µM] in [3]. Besides, the Potency result in [2] and in assay [6] was “inactive” in each case. Moreover, the activity, negative = inhibition in assay [4] is 0.98% [at 38 µM].

For the molecule `COC(=O)[C@@H]1[C@H]2C[C@H]3c4[nH]c5cc(OC)ccc5c4CCN3C[C@@H]2C[C@@H](OC(=O)c2cc(OC)c(OC)c(OC)c2)[C@@H]1OC`, the Potency in assay [2] was 15.8 µM (active); in assay [7], more than 46 µM; in [8], more than 46 µM. Moreover, the activity change, negative = inhibition in assay [3] is 3.19% [at 38 µM]. For the same molecule, the Potency result in assay [5] and in assay [6] was “inactive” in each case.

For the molecule `CN(C)C(=O)/N=N\C(=O)N(C)C`, the Potency result in assay [2], in assay [5] and in assay [6] was “inactive” each time. Further, the activity change, negative = inhibition in assay [3] was -14.2% [at 38 µM]. In assay [4], the activity, negative = inhibition was 5.55% [at 38 µM]. Also, the Potency in assay [7] and in [8] was more than 46 µM each time.

As to `CCNC(=S)NCC`, the Potency entry in [5], in assay [9], in assay [10], in assay [11], in [12] and in assay [17] was “inactive” each time. Also, the Potency result in assay [20] is “inactive”. The molecule was called inactive in [13], in [14] and in assay [16]. In addition, the caspase-3 activation in [15] is -2.38%. Further, the max response in [18] was -2.88%; in assay [19] it was -3.61%.
